Each structure is given as a SMILES string. Results filed as inconclusive are left out. Calls of active or inactive are those of the source. Rule for the calls: active = hit-call score of the fitted dose curve at least 0.9, where 1 is the maximum; inconclusive = response in the unintended direction; inactive = score below 0.9.

Usually AC50 stands for the concentration at which the activity in the assay is half-maximal.

The nature of the assay: CCTE_Simmons_CellTiterGLO_HEK293T: Viability Assessment in CCTE's Assays for Thyroperoxidase (TPO) Inhibition, Simmons Lab (AID 2283665).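 For AC50: cells exposed to compound for 24 h before readout; actives reduce ATP signal below DMSO vehicle meaning cytotoxicity.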 The procedure:
CCTE_Simmons_CellTiterGLO_HEK293T is a cell-based, single-readout assay that uses HEK293T, a human kidney cell line, with measurements taken at 24 hours after chemical dosing in a 384-well plate.CCTE_Simmons_CellTiterGLO_HEK293T is the assay component measured from the CCTE_Simmons_CellTiterGLO_HEK293T assay. It is designed to make measurements of ATP content, a form of viability reporter, as detected with bioluminescence signals by Luciferase-coupled ATP quantitation technology. This is a secondary cytotoxicity assay to CCTE_Simmons_AUR_TPO to estimate a cellular tolerance limit.Data from the assay component CCTE_Simmons_CellTiterGLO_HEK293T was analyzed at the endpoint, CCTE_Simmons_CellTiterGLO_HEK293T, in the positive analysis fitting direction relative to DMSO as the negative control and baseline of activity. Using a type of viability reporter, measures of ATP content for loss-of-signal activity can be used to understand the viability. This assay was run in parallel with aeid 1508 as a means of indicating the range of chemical cytotoxicity or reactivity. To generalize the intended target to other relatable targets, this assay endpoint is annotated to the cell cycle intended target family, where the subfamily is cytotoxicity.
Human HEK293T cells (GenHunter; Nashville, Tennessee) were seeded overnight in 384-well, solid white assay plates (Greiner, BioExpress) at a density of 10 000 cells per well in 65 ul Dulbecco's Modified Eagle Medium (Life Technologies; Carlsbad, California) supplemented with 1% fetal bovine serum (HyClone; Logan, Utah). Test compounds were administered using the HDRT as described earlier to achieve a 0.5% final DMSO concentration. Cells were then incubated at 37C for 24 hr in a humidified 5% CO2 incubator. Cell Titer Glo (Promega; Madison, WI) reagent (25 ul) was then added by the BioTek MicroFlo and microplates were incubated at room temperature in the dark for 20min. Plates were read on a plate reader (FLUOStar Optima) using an endpoint luminescence protocol (top read). Three biological replicates of technical singles were run for every chemical concentration tested. A titrated range of DCNQ served as a positive control on each plate of the cytotoxicity screening assay.Test chemicals were administered as a titrated series of 8 concentrations from 5 nM up to 87.5 uM [final] for 24 hours prior to single endpoint detection. Three biological replicates of technical singles were run for every chemical concentration tested. Dimethylsulfoxide [DMSO] was used as the vehicle control. Dichlone [DCNQ] was used as the positive control and was administered as a titrated series of 8 concentrations from 1 nM up to 100 uM [final].
As to `CCCCCCc1ccc(N)cc1`, the concentration at half-maximal activity (AC50) is 11.3 µM (active).

As for `C[C@]12CC[C@@H]3c4ccc(O)cc4CC[C@H]3[C@@H]1C[C@@H](O)[C@@H]2O`, the outcome was inactive.

With `Cc1cc(C(C)(C)C)c(O)c(C(C)(C)C)c1`, the AC50 was 24.5 µM (active).

As to `CCCCCCCCCCCCOC(=O)c1cc(O)c(O)c(O)c1`, the AC50 is 5.48 µM (active).

Regarding `NC(=NCCCCCCN=C(N)/N=C(\N)Nc1ccc(Cl)cc1)/N=C(\N)Nc1ccc(Cl)cc1`, the AC50 is 7.96 µM (active).

Regarding `O=C1OC2(c3ccccc31)c1cc(I)c(O)c(I)c1Oc1c2cc(I)c(O)c1I`, the AC50 is 5.7 µM (active).

Consider `CCCCCCCCCCCC`, for which the concentration at half-maximal activity (AC50) is 31.8 µM (active).

Turning to `Cc1cc(Cc2cc(C)cc(C(C)(C)C)c2O)c(O)c(C(C)(C)C)c1`, the AC50 is 6.57 µM (active).

Turning to `COc1cc([N+](=O)[O-])ccc1N`, the concentration at half-maximal activity (AC50) was 19.1 µM (active).

On to `Cc1[nH]nc2c1N=C(c1ccccc1Cl)c1cc([N+](=O)[O-])ccc1N2`, for which the half-maximal activity concentration (AC50) is 15.2 µM (active).

As to `CN(Cc1cnc2nc(N)nc(N)c2n1)c1ccc(C(=O)N[C@@H](CCC(=O)O)C(=O)O)cc1`, the half-maximal activity concentration (AC50) was 0.0489 µM (active).

Turning to `CCc1cccc(CC)c1N(COC)C(=O)CS(=O)(=O)O`, the compound was classed as inactive.

For `Cc1cc(C(=C2C=CC(=Nc3ccc(S(=O)(=O)O)cc3)C=C2)c2ccc(Nc3ccc(S(=O)(=O)O)cc3)cc2)cc(S(=O)(=O)O)c1N`, the result was inactive.

Values taken from PubChem BioAssay (EPA / NIEHS).
